Hit rate of the full screen: of about 1,200 compounds, about 85 (7%) were called active. The sample holds actives, similar compounds and a random draw of the others, so the mix is not that of the screen. Calls follow the shape of the full dose curve.
Target: Beta-2 adrenergic receptor (Homo sapiens) (UniProt P07550)
Assay: qHTS assay of beta-arrestin-biased ligands of beta2-adrenergic receptor: Hit Validation with GloSensor; as to activation: 0% is about no effect
Settings: W9-Glo22F cells, GloSensor cAMP luminescence, beta2AR agonism; activation: at 46.1 µM (top of the series)
From the text: The concept of biased agonism is an emerging concept of molecular pharmacology which proposes that seven transmembrane receptors (7TMRs) or G protein-coupled receptors (GPCRs), exist in multiple signaling conformations and complexes and that ligands (either agonists or antagonists) can induce signaling biased responses for distinct signal transduction cascades.
Furthermore, accumulating evidence over the last decade has drawn attention to a novel function of beta-arrestins as signal transducers that scaffold various signaling molecules upon activation of 7TMRs. […] This beta-arrestin-biased signaling presumably leads to distinct physiological outcomes from those by G protein activation.
Additionally, the active receptor conformations which […] on this beta-arrestin signaling are likely different from those activating G protein signaling
The goal of this screening project is to discover and optimize novel beta-arrestin-biased ligands for beta2-AR signaling. A luminescent cell-based assay for beta2-AR-mediated agonism, known as the Tango assay, has been validated in which ligand binding of a recombinant beta2-AR and subsequent recruitment of a recombinant beta-arrestin lead to the release of the transcriptional activator tTA, which upregulates transcription of a tTA-responsive luciferase gene. […] After compounds were identified in this primary screen, they were tested in a counter screen that used luminescence as measure through the GloSensor reagent.
NIH Molecular Libraries Probe Production Network [MLPCN]
NIH Chemical Genomics Center [NCGC]
PI: Bryan Roth (UNC) and Bob Lefkowitz (Duke)
2 uL of W9-Glo22F cells are dispensed into a white 1536-well plate. They are incubated overnight at 37 deg C at 5% CO2. 23 nL of compounds and controls are pinned into the wells. Then 2 uL of GloSensor is added and the plate is incubated for 10 min at room temperature.The plates are then read on the ViewLux for luminescence.
Potency is read from the fitted curve at half-maximal effect.

Chain of Beta-2 adrenergic receptor (Homo sapiens) (P07550 whole entry, looked up): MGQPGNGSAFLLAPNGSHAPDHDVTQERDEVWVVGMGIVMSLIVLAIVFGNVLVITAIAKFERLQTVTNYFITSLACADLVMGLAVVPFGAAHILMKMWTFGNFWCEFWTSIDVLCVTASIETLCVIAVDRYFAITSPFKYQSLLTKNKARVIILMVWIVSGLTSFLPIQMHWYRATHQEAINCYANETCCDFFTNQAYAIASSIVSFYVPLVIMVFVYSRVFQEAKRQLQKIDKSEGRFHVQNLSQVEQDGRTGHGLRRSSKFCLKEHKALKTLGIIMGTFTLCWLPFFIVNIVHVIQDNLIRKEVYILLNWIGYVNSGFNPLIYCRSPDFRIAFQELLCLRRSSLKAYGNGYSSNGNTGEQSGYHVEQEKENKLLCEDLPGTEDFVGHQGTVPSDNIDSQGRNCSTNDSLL

Potency, active:
C=CC[n+]1c(-c2ccc(OC)c(OC)c2)csc1NNC(=O)Nc1ccccc1 10.3 µM
CCOc1ccc(C(C)=O)cc1COC(=O)c1ccc2c(c1)NC(=O)CS2 4.61 µM
CCC(=O)N1CCC2(CC1)Oc1ccc(Cl)cc1C(=O)C21CC(c2ccccc2)=NO1 (stereo unspecified) 23.1 µM
Cn1c(-c2csc(-c3ccccc3)n2)n[nH]c1=S 20.6 µM
O=c1[nH]c(CSc2ccccn2)nc2c1cnn2-c1ccccc1 11.6 µM
C=CCNc1nc(Cl)nc(NC2CCCCC2)n1 23.1 µM
C=CCNC(=S)N/N=C(\C)c1cccc(NC(C)=O)c1 23.1 µM
O=C(NCCOc1cccnc1)C1CCC(=O)N(Cc2ccccc2F)C1 (stereo unspecified) 9.2 µM
O=C(O)/C=C/c1nc(-c2ccccc2)n2ccccc12 25.9 µM
NC(=S)N=Nc1c(O)n(CCCl)c2ccccc12 25.9 µM
COc1cc([N+](=O)[O-])c2nccnc2c1 16.4 µM
COc1ccc(Oc2nc(-c3ccncc3)nc3ccccc23)cc1 29.1 µM
CC(C)C(=O)COc1c2occc2cc2ccc(=O)oc12 13 µM
Cc1cc(C)nc(-n2nc(C)cc2NC(=O)CN2CCC(C)CC2)n1 29.1 µM
CC(NCCc1ccc(O)cc1)C(O)c1ccc(O)cc1 (stereo unspecified) 0.0116 µM
CCNc1nc(NCC)nc(N(C)/N=C/c2ccco2)n1 20.6 µM
NC(=S)NN=C(Cc1ccccc1)Cc1ccccc1 32.6 µM
COc1c(-c2ccc(O)c(O)c2)oc2cc(O)cc(O)c2c1=O 20.6 µM
COc1ccccc1NS(=O)(=O)c1ccc(NC(=O)Cc2cccs2)cc1 32.6 µM
CCCCCC1CC(/C(C)=N/NC(N)=O)OC1=O (stereo unspecified) 29.1 µM
CC1CCC(NC(=O)c2ccc(S(C)(=O)=O)cc2)CC1 (stereo unspecified) 29.1 µM
COc1ccc(/C(C)=N/Nc2nc3ccccc3nc2C)cc1OC 25.9 µM

Potency, inactive:
C=CCn1c(O)c(N=NC(=S)Nc2ccccc2F)c2cc(S(=O)(=O)N3CCOCC3)ccc21
O=C(CS(=O)(=O)c1ccccc1)Nc1nc2ccccc2s1
Clc1ccccc1C1Nc2cccc3cccc(c23)N1
COc1ccc(/C(C)=N/NC(=S)NCCc2ccccc2)c(O)c1
C=CCNC(=S)N/N=C(\C)c1cccc(OC)c1
NC(=S)N=Nc1c(O)n(Cc2ccc(F)cc2)c2ccccc12
Cc1ccc(N(Cc2cc(=O)[nH]c3ccccc23)C(=O)c2ccco2)cc1
O=C(CSCC(=O)Nc1cccc([N+](=O)[O-])c1)Nc1ccccc1
O=C(Nc1ccc(Cl)cc1)/C(=C/c1cccc(O)c1)c1nc2ccccc2s1
CCOc1ccc(C(C)=O)cc1COC(=O)CN1C(=O)NC2(CCCC2)C1=O
CC1(C)CC(C)(c2ccc(O)cc2O)N(c2cccc(Cl)c2)C(=S)N1 (stereo unspecified)
CNc1sc(C(=O)c2cccs2)c(N)c1-c1nc2ccccc2s1
NC(=S)N/N=C/c1ccc(-c2ccc([N+](=O)[O-])cc2)o1
Cc1ccnc(NC(=O)c2c(-c3ccccc3Cl)noc2C)c1
CN(C)/C=C/C(=O)c1ccc(F)cc1
COc1ccc(C(CNC(=O)c2ccc(C)c(S(=O)(=O)Nc3ccccc3OC)c2)N2CCCC2)cc1 (stereo unspecified)
O=C1C=CC(O)(c2cc(=O)c3c(O)cc(O)cc3o2)C=C1
Cc1nc(SCC(=O)N2CCOCC2)c2c3c(sc2n1)CCC3
O=C(Nc1nc(-c2ccccn2)cs1)Nc1ccc(F)cc1F
O=C(CN1C(=O)C2C3CC(C(Br)C3Br)C2C1=O)N1CCN(Cc2ccccc2)CC1 (stereo unspecified)
CN(C)CCCn1c(SCC(=O)Nc2nccs2)nnc1-c1ccncc1
Cc1ccc(CONC(=O)c2ccccc2Cl)cc1
N#C/C(=C\c1cccc(O)c1)C(=O)Nc1ccc2c(c1)OCCO2
COc1c(O)cc(O)c2c(=O)cc(-c3ccccc3)oc12
COc1ccc(OCCCC(=O)Nc2nc(-c3ccccn3)cs2)cc1
c1ccc(CCNc2nc(-c3ccccn3)cs2)cc1
CS/C(N)=N/N=C/c1cc(C)ccc1O
CCNC(=S)N/N=C/c1ccco1
CCC(C)NC(=O)C1CCN(S(=O)(=O)N2CCC3(CC2)OCCO3)CC1 (stereo unspecified)
CCN(CC)c1ccc(/C=N/Nc2nc(C)cc(C)n2)cc1
CCOc1ccc(C(=O)Nc2ccccc2OC(F)F)cc1
CN(C(=O)CSc1ccncc1)C1CCCN(Cc2ccccc2F)C1 (stereo unspecified)
CCCOCc1ccc(O)c2ncccc12
C/C(CCC1CC(C)(C)OC1=O)=N\NC(N)=S (stereo unspecified)
C/C(=N\NC(=S)NC(C)C)c1ccco1
O=C(CSc1n[nH]c(=O)n1-c1cccnc1)N1CCOCC1
COc1cccc(N2CCN(C(=O)/C=C/c3ccco3)CC2)c1
CCN(CC)C(=O)[C@H]1CC(CC(=O)NCc2ccc(OC)c(OC)c2)C(=O)N2CCc3c([nH]c4ccccc34)[C@]12C (stereo partly specified)
O=[N+]([O-])c1cc(Br)cc(C=Nc2ccc3c(c2)OCO3)c1O
CCNC(=S)N/N=C/c1sccc1C
COc1ccc(C(=O)N/N=C/C(Br)=C/c2ccccc2)cc1
COc1cc(/C=C2\CC(C(C)(C)C)C/C(=C\c3cc(OC)c(OC)c(OC)c3)C2=O)cc(OC)c1OC (stereo unspecified)
COc1ccccc1-c1cc(C(=O)N2CCN(c3ccccc3OC)CC2)no1
COC(=O)c1cc2sc(Cl)cc2n1CC(=O)Nc1ccc(OC)c(OC)c1OC
COCCCNC(=S)N/N=C/c1cccc(OC)c1O
COc1cccc(NC(=S)NN=C2CCCCCC2)c1
C=CCn1c(CCn2c3ccccc3c3ccccc32)n[nH]c1=S
CC(C)C(=O)N1CCC2(CC1)Oc1ccc(Cl)cc1C(=O)C21CC(c2ccccc2)=NO1 (stereo unspecified)
Nc1c(Cl)ncnc1N/N=C/c1ccc2ccccc2n1
COc1ccc2c(C)nc(Nc3nc(C)cc(C)n3)nc2c1
COC(=O)COc1cccc2c(=O)n(CC(=O)Nc3ccc4c(c3)OCCO4)ccc12
Oc1ccc(NCc2ccc(OCc3ccccc3)cc2)cc1
Cc1cccc(NC(=S)N/N=C/c2cccc([N+](=O)[O-])c2)c1
O=C(Cn1c(=O)c2sccc2n(Cc2cccc([N+](=O)[O-])c2)c1=O)NCCc1ccccc1
O=S(=O)(N1CCOCC1)N1CCOCC1
CCCNC(=O)COc1ccc2c(=O)c(Oc3ccccc3F)coc2c1
Oc1ccc(NCc2cccs2)cc1
CC(=O)Nc1ccc(NC(=O)Cn2nc(C(=O)Nc3ccc(C)cc3)ccc2=O)cc1
O=C(COC(=O)c1n[nH]c(=O)c2ccccc12)NCc1ccccc1
N=c1n(Cc2ccccc2)c2ccccc2n1Cc1ccccc1
CCn1c(SCC(=O)N/N=C/C=C\c2ccco2)nc2ccccc21
CC(C)Oc1ccc(/C=N/NC(N)=S)cc1
S=C(NN=C1CCN(Cc2ccccc2)CC1)NC1CCCCC1
C/C(CC(C)(C)C1CCCCC1)=N\NC(N)=S
O=C(CSc1cccc2cccnc12)N1CCCC1
Cc1ccc2nc(C)c(C(=O)N/N=C/c3cccs3)n2c1
O=C(/C=C/c1ccc(N2CCCCC2)c([N+](=O)[O-])c1)c1ccc(S(=O)(=O)N2CCCC2)cc1
O=C(Oc1cccc2cccnc12)c1ccc2c(c1)OCCO2
COc1ccc2c(c1)c(=O)c(C(=O)c1ccccc1)cn2Cc1ccccc1
CC1(C)C/C(=N\NC(=S)Nc2ccccc2F)c2cc(O)ccc2O1
S=c1[nH]nc(-c2ccco2)n1/N=C/C(Cl)=C/c1ccccc1
Cc1noc(C)c1COc1cccc(C(=O)Nc2ccccc2N2CCOCC2)c1
Cc1ccc(-n2c(SCC(=O)NCc3ccco3)nc3c(sc4ccccc43)c2=O)cc1
CN1CCN(C(=O)c2ccccc2[N+](=O)[O-])CC1
COc1ccc(C2CC(O)(c3ccccc3)Oc3cc(OC)c(OC)c(OC)c32)cc1 (stereo unspecified)
Cc1[nH]c2ccccc2c1C(=O)C(C)OC(=O)c1ccc(NC(=O)CC#N)cc1 (stereo unspecified)
CC(/C=C/c1ccccc1)=N\NC(N)=S
Cc1cccc(NC(=S)NC(=O)C2CC2)c1
CC1CC(C)(C)n2c(O)c(N=NC(N)=S)c3cccc1c32 (stereo unspecified)
CCCCCC(=O)Nc1cccc(C2=NOC3(C2)C[C@@H](C(N)=O)N(C(=O)CC(c2ccccc2)c2ccccc2)C3)c1 (stereo partly specified)
COc1cc(C(c2nnnn2C(C)(C)C)N2CCN(C)CC2)cc(OC)c1OC (stereo unspecified)
Cc1ccccc1-c1nc2c3ccccc3nc(=S)n2[nH]1
NNc1ccc(Cl)nn1
CC(C)[C@H](NC(=O)c1ccccc1Cl)C(=O)Nc1nc(-c2ccccn2)cs1
CCOC(=O)c1cnc(-n2nc(C)cc2C)nc1NC
CC1CN(C(=S)NC(=O)c2ccc([N+](=O)[O-])cc2)CC(C)O1 (stereo unspecified)
C[C@H](NC(=O)c1ccccc1)C(=O)Nc1nc(-c2ccccn2)cs1
COC(=O)c1c(NC(=O)CS(=O)(=O)c2ccccc2)sc(C)c1C

activation, active:
O=C(COC(=O)c1ccc(CO)cc1)NCc1cccs1 80.4%

Reference: PubChem BioAssay AID588790 (National Center for Advancing Translational Sciences (NCATS), 2011)
